26 compounds from PubChem BioAssay (NCI) can be followed below.

About 83,000 compounds went through this panel and 20% of them were active in at least one assay; those are over-represented in the sample as a whole.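 Results are percent growth after 48 hours of single-concentration exposure. 100 means growth as in untreated cells, lower positive values show inhibition; negative values down to -100 show cell death.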 Calls of active or inactive are those of the source. The calls were made as follows: active = growth percent below 10; inactive = the rest.

The experiment deals with HL-60(TB) leukemia. The experiment is described as follows: NCI-60 one-dose screen, 48 h (100 = growth as untreated, 0 = no growth, -100 = all killed). The conditions noted are these: 10 µM unless noted.
On to `N#Cc1c(-c2ccccn2)[nH]c(=S)[nH]c1=O`, for which the growth was 94.9% (inactive).

For `NC(=O)c1cccc(-c2ccccc2N2CCCCC2)c1`, the growth was 95.3% (inactive).

For the compound `C/C(=C\CCc1ccsc1)CC/C=C(\C)CCCN1CCC(CO)CC1`, the growth is -49.9% (active). As for `CCOc1ccc2nc(C)cc(Nc3ccc(Br)cc3)c2c1`, the figure is 107% (inactive); as for `Clc1ccc2c(c1)-n1cccc1C(c1ccc3ccccc3c1)=NC2`, 76.9% (inactive). With `CCCCNc1nc(NC(C)(C)C)nc(NC(C)(C)C)n1`, the growth was 36.6% (inactive). For the compound `Cn1cnc([N+](=O)[O-])c1N1c2ccncc2Sc2ccncc21`, the growth is 87.5% (inactive). Take `C/C(=N\Nc1ccc([N+](=O)[O-])cc1[N+](=O)[O-])c1ccc(Br)cc1`: the growth was 101% (inactive).

For `CCCCCCCCCCCCCCCCCCOCC(COP(=O)([O-])OCC[N+](C)(C)C)OC` (stereo unspecified), the growth was 46.4% (inactive). On to `Cc1nn(-c2ccc(Cl)cc2)c2ncnc(N/N=C/c3cccc([N+](=O)[O-])c3)c12`, for which the growth was 31% (inactive).

Turning to `COc1ccc(/C=C2/CCc3cc4ccc(OC)cc4[o+]c32)c(O)c1`, the growth is 60.8% (inactive). With `CC(C)=CCC[C@](C)(O)[C@H]1CC[C@]2(C)[C@@H]1CC[C@@H]1[C@@]3(C)C/C(=C/c4ccco4)C(=O)C(C)(C)[C@@H]3CC[C@]12C`, the growth is 119% (inactive). With `COC1=CC(c2ccc[nH]2)=N/C1=C\c1[nH]c(C)c(CC(=O)NCc2ccccc2)c1C`, the growth is -0.337% (active).

Consider `Cc1ccc(NC(=O)C2CCC(CN3CCN(C)CC3)CC2)cc1Nc1nccc(-c2cccnc2)n1` (stereo unspecified), for which the growth is 110% (inactive). Take `CCCc1cc(=O)n2c(C(=O)Nc3ccccc3OC)c(C(=O)Nc3ccc(F)cc3)sc2n1`: the growth is 47.1% [30 µM] (inactive).

As for `S=C=NP1(N=C=S)=NP(N=C=S)(N=C=S)=NP(N=C=S)(N=C=S)=NP(N=C=S)(N=C=S)=N1` (stereo unspecified), the growth is 60.7% (inactive).

On to `NC(=S)N/N=C1\c2ccccc2-c2c(F)c(F)c(F)c(F)c21`, for which the growth was 44.4% (inactive). Turning to `Cc1c(O)cc(-c2cnc(N/N=C/c3ccccc3)s2)c(O)c1C`, the growth is 19.1% (inactive). Turning to `N=C(N)c1ccc(-c2cc(Cl)cc(Cl)c2)cn1`, the growth was 98.1% (inactive). Consider `O=C(NCCCNC(=O)OCc1ccc2cccc(O)c2n1)OCc1ccc2cccc(O)c2n1`, for which the growth is 45.5% (inactive). As for `c1ccc(CCCCc2ccc3ccccc3n2)cc1`, the growth was 102% (inactive).

In the case of `Nc1nc2ccccc2c2c(=O)c3ccc(Cl)cc3sc12`, the growth is 92.1% (inactive). Turning to `CC/C=C\C/C=C\C[C@H](O)C/C=C1/C(=O)C=C[C@H]1C/C=C\CCC(=O)OC`, the growth was 1.46% [8.25 µM] (active). Then `O=C(O)CCC(NC(=O)OCc1ccccc1)C(=O)O` (stereo unspecified), with 108% (inactive).

Turning to `COC(=O)[C@]1(C)CCC[C@]2(C)[C@H]3C[C@@H]4[C@H]5[C@@H]6CC/C(=N\OCC/C(N)=N/O)[C@H]5[C@@]3(CC[C@H]21)CC4(C(C)C)O6`, the growth is 30.6% (inactive).

As to `CNCCn1c(=O)c2cc(OC)c(OC)cc2c2ccc3cc4c(cc3c21)OCO4`, the growth is -25.7% (active).
